# HT1080 IDH1KD tx: toxicity to HT-1080 IDH1 knockdown cells (counter line); HT-1080 IDH1 knockdown viability, ATP luminescence, 48 h; Potency, µM (highest dose often 46.1 µM), actives largely listed as cytotoxic; 360,000 tested, 2% active
#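 Knockdown cells (IDH1KD HT-1080) received compounds 2 h after plating at 750 cells/well and were kept 48 h at 37 °C in 5% FBS RPMI. A CellTiter-Glo luminescence read gave % activity for curve fitting.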
# TDP1 cell CPT: DT40-hTDP1 cell growth loss with CPT; Potency, µM (highest dose often 46.2 µM), actives largely listed as inhibitors; chicken DT40 Tdp1-/-;hTDP1 cells + 20 nM CPT, ATP luminescence, 48 h; AID 686979; 420,000 tested, 12% active; further: nearly all actives have a fitted effect of over 55% in size
#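 Cell growth measured by CellTiter-Glo luminescence after a minimum 48 h, 37 C compound exposure with 20 nM CPT in Tdp1-knockout DT40 cells stably expressing hTDP1, seeded 400/well; qHTS titration format.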
# KB-3-1 cytotox: KB-3-1 parental cell cytotoxicity | KB-3-1 viability, CellTiter-Glo ATP luminescence, 72 h | Potency, µM (titrated, usually from 46.1 µM), hits mostly cytotoxic | 400,000 tested, 1.4% active | AID 1347075; further: nearly all actives have a fitted effect of over 60% in size
#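 Parental KB-3-1 adenocarcinoma cells in phenol-red-free DMEM with 10% FBS were pin-treated with compounds at several concentrations, incubated 72 h at 37 °C, and viability read by CellTiter-Glo luminescence; concentration-effect curves were fitted after normalization.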
# KB-V1 MDR tox: kills drug-selected multidrug resistant KB-V1 cells; KB-V1 MDR cells viability, CellTiter-Glo, 72 h; Potency, µM (series often up to 46.1 µM), hits mostly cytotoxic; 400,000 tested, 3.4% active; further: nearly all actives have a fitted effect of over 60% in size
#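 Cytotoxicity toward P-gp-expressing KB-V1 cells was determined as loss of CellTiter-Glo luminescence after 72 h at 37 degrees C. Compounds were tested in quantitative HTS format across a concentration range, with curves fitted to normalized data.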
# HT1080NT lethal: kills 2HG-producing HT-1080-NT fibrosarcoma cells. Potency, µM (highest dose often 46.1 µM), usual class: cytotoxic. 360,000 tested, 1.6% active. AID 686970. HT-1080-NT fibrosarcoma viability, CellTiter-Glo ATP luminescence, 48 h;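 further: NT is the 2HG producing partner of a matched IDH1 knockdown line; nearly all actives have a fitted effect of over 55% in size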
#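 HT-1080-NT fibrosarcoma cells (2HG-overproducing), 750 cells/well in RPMI with 5% FBS, dosed after 2 h and incubated 48 h at 37C. CellTiter-Glo luminescence normalized to DMSO and no-cell wells; concentration-response curves fitted and classed.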
# TDP1 cell noCPT: qHTS for Inhibitors of human tyrosyl-DNA phosphodiesterase 1 (TDP1): qHTS in cells in absence of CPT; DT40 Tdp1-/- hTDP1 cells, no CPT, ATP luminescence, 48 h; Potency, µM (titrated, usually from 46.2 µM), most hits filed as inhibitors; 420,000 tested, 15% active; further: nearly all actives have a fitted effect of over 55% in size
#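 Readout: luminescence from CellTiter-Glo after 30 min in the dark at RT. Cells: DT40 Tdp1-/- with stable hTDP1, 400/well. Exposure: compounds alone, ≥48 hr, 37 °C.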
# Hits are given with their value; . = inactive; ? = inconclusive; / = no result shown; [ ] = remark or other dose. An excerpt weighted towards active compounds, which were near 19% of everything screened. The call rests on the fitted dose curve; in most records, active means well fitted curve in the direction sought with a large enough effect; inconclusive means small, poorly fitted or top-dose-only effect, or another doubt; inactive means no such curve, though single readings can be large; an effect the other way counts as inactive or inconclusive.
SMILES,HT1080 IDH1KD tx,TDP1 cell CPT,KB-3-1 cytotox,KB-V1 MDR tox,HT1080NT lethal,TDP1 cell noCPT
c1ccc(Sc2cccc3ccccc23)c(CNC2=NCCN2)c1,?,13µM,?,.,.,12µM
O=C(OCc1ccc(Br)cc1)c1cccnc1,.,?,.,.,.,.
CC(=O)Oc1ccc(C2=NN(c3ccccc3)C(c3ccccc3)C2)cc1 (configuration not stated),?,.,?,?,16µM,.
COc1ccccc1N1CCN(C(=O)c2c(C)cc(=O)oc2C)CC1,.,.,.,.,.,.
CN1C=CC2=C(C#N)C(N)C(C#N)(C#N)C(c3ccccc3)C2C1 (configuration not stated),.,.,.,14.6µM,.,?
CN(Cc1ccccc1)C(=O)c1ccc(NC(=O)Cc2ccc(NC(=O)C3CCN(C(=O)CCc4ccccc4)CC3)cc2)cc1,?,26µM,.,.,.,10µM
O=C(COC(=O)/C=C/c1ccccc1)NCC1CCCO1 (configuration not stated),.,.,.,.,.,.
CC(=O)c1cccc(S(=O)(=O)N2CCC(c3nc4ccccc4[nH]3)CC2)c1,.,.,.,.,.,.
N=c1c2c(n(Cc3ccc(Cl)cc3)c3c1CCC3)CCC2,7.1µM,2.3µM,.,.,5µM,2.3µM
Cc1ccc(S(=O)(=O)N(C(=O)c2ccncc2)c2ccc3oc4c(c3c2)CCCC4)cc1[N+](=O)[O-],.,.,.,?,.,.
O=C(CSc1nc2ccccc2s1)Nc1cc(S(=O)(=O)N2CCOCC2)ccc1Cl,.,?,.,18.4µM,.,?
Cc1cc(C)c(CN2CCN(CCCn3cnc(C(=O)Nc4ccc(C)c(C)c4)n3)CC2)c(C)c1,?,?,.,.,?,15µM
CC(OC(=O)/C=C/c1ccc2ccccc2n1)C(=O)Nc1ccc(S(N)(=O)=O)cc1 (configuration not stated),?,.,.,.,.,?
CCC(C(=O)Nc1ccccc1F)n1nc(C)c2c(C)n(-c3ccccc3)nc2c1=O (configuration not stated),.,?,.,.,.,?
CCn1c2ccccc2c2cc(NC(=O)C(=O)N3CCOCC3)ccc21,.,.,.,.,.,.
Cc1ccc2nc(-c3ccccc3)c(Cc3cccc(Cl)c3)n2c1,?,21µM,.,.,?,18µM
CCCCCN(C(=O)CCC(=O)OCc1ccc(Cl)cc1Cl)c1c(N)n(CCCC)c(=O)[nH]c1=O,.,?,.,.,.,?
COc1ccccc1CN1C(=O)CN(C2CCCCCC2)C(=O)C1c1ccc(F)cc1 (configuration not stated),?,21µM,.,.,.,18µM
CC1CCC(NC(=O)c2ccc(COc3ccccc3)o2)CC1 (configuration not stated),.,?,.,.,.,?
COc1ccc(-c2cc(C(F)(F)F)nc(-n3cc(Cl)cn3)n2)cc1,.,15µM,.,23µM,?,?
COc1ccccc1CNC(=O)CS(=O)(=O)c1ccc(C)cc1,.,.,.,.,.,.
[O-]c1n[n+](-c2ccc(Cl)cc2Cl)cc2ccccc12,.,.,.,.,.,.
CC(C)C(=O)Nc1cccc(-c2nc3ncccc3o2)c1,.,.,?,.,.,.
C/C(=N\Nc1ccc(C(=O)c2c(C)cc3ccccn23)cc1[N+](=O)[O-])c1ccc(O)cc1,.,?,.,?,.,?
NC(=O)c1nn2c(C(F)(F)F)cc(-c3ccc(Br)cc3)nc2c1Cl,/,?,.,.,/,?
COc1ccc(N2C(=O)[C@@H]3C[C@H]2CN3Cc2ccc3nccnc3c2)cc1Cl,/,.[9.04 µM],/,/,/,?
COC(=O)Nc1nnc(-c2ccccc2Cl)s1,.[9.24 µM],.,.,?,.,.
CCOC(=O)C1(N(CC)CC)Sc2cc(C)ccc2NC1=O (configuration not stated),?,16µM,?,10µM,?,18µM

# Screening data: PubChem, National Center for Advancing Translational Sciences (NCATS)
